Usually AC50 stands for the concentration giving half of the maximal activity seen.

Experimental findings from PubChem BioAssay AID1851 (National Center for Advancing Translational Sciences (NCATS), 2009) are described below.

Out of some 16,000 compounds screened, about 5,100 (32%) were called active. Not shown: some 25% with an inconclusive outcome. The list shows a part of the results. Values without a mark were called inactive. Calls follow the shape of the dose curve; as a rule, active = well fitted curve in the direction sought with a large enough effect; inconclusive = small, poorly fitted or top-dose-only effect, or effect the other way; inactive = no such curve, though single readings can be large or run the other way.
% is scaled to controls: 0 for no effect and ±100 for the full control effect.

For this test, the target named is Cytochrome P450 3A4 (Homo sapiens) (UniProt P08684). Description: Cytochrome panel assay with activity outcomes. Conditions: recombinant CYP, pro-luciferin dealkylation, luminescence, p450-cyp3a4; series mostly up to 57.1 µM; activity, negative = inhibition: at the top concentration.
Chain of Cytochrome P450 3A4 (Homo sapiens) (P08684 whole entry, looked up): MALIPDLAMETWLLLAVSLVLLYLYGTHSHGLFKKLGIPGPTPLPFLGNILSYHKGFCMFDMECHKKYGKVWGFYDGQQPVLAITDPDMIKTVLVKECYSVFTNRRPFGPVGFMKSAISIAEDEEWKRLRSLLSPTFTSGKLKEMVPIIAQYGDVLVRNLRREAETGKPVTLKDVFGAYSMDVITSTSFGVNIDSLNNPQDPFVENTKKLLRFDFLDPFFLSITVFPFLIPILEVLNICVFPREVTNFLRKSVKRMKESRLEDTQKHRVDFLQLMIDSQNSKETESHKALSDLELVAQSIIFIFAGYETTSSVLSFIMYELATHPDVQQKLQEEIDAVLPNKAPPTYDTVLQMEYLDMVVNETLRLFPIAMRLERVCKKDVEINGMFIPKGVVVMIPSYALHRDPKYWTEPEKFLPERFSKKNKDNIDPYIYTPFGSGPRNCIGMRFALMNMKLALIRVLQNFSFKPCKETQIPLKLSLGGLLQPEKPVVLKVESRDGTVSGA
Consider `COC(=O)C(C(=O)OC)C(C[N+](=O)[O-])c1ccc(OC)c(OC)c1` (stereo unspecified), for which the activity, negative = inhibition was -7.76% [at 2.29 µM].

`Cn1c(SCC(=O)c2ccc3c(c2)Cc2ccccc2-3)nnc1-c1ccccc1`: the AC50 was 8.91 µM (active).

For `O=C(OCc1ccccc1)/C(=C/c1ccc(Cl)cc1)NC(=O)c1ccccc1Cl`, the AC50 is 0.178 µM (active).

Consider `CC(C)C(NC(=O)C12CC3CC(CC(C3)C1)C2)C(=O)NC1=NCCS1` (stereo unspecified), for which the AC50 was 15.8 µM (active).

For `C/C(CCC(=O)OC[C@@H]1O[C@H](C#Cc2ccccc2)C=C[C@@H]1Oc1ccc(C)cc1)=N/OC[C@@H](O)COCc1ccco1`, the AC50 was 3.16 µM (active).

With `CC(C)CNC(=O)c1nc(-c2ccccc2)n(-c2ccccc2)n1`, the “activity, negative = inhibition” value is -3.69%.

For `COC(=O)C1=C(NC(=O)c2ccc(C)c(C)c2)CCS1`, the AC50 was 28.2 µM (active).

In the case of `COc1nnc(OC)c2ccccc12`, the “activity, negative = inhibition” value is 3.31%.

For the compound `O=C(Cc1ccc(-n2c(=O)[nH]c3ccccc3c2=O)cc1)N1CCN(c2cccc(Cl)c2)CC1`, the AC50 was 3.16 µM (active).

As for `Nc1nc(SCC(=O)O)[nH]c(=O)c1N`, the activity, negative = inhibition is -4.46% [at 11.4 µM].

As for `CCOC(=O)c1cnc(-c2ccccc2)nc1Oc1ccc(Cl)cc1`, the “activity, negative = inhibition” value is 0.243%.

`O=C(O)Cc1nn(Cc2ccc(Br)cc2F)c(=O)c2ccccc12`: the “activity, negative = inhibition” value was 1.75%.

As to `COCCn1c(=O)c(CCc2ccccc2)nc2cnc(OC)nc21`, the AC50 was 12.6 µM (active).

`CCOc1ccc(/C(O)=C2/C(=O)C(=O)N(CCOCCO)C2c2cccnc2)cc1` (stereo unspecified): the AC50 entry was “inactive”.

As to `CCN1CCN(c2nc(C)c3c(n2)CCCC3=O)CC1`, the “activity, negative = inhibition” value is 11.2%.

Consider `Cc1ccc2oc(-c3cccc(NC(=S)NC(=O)/C=C/c4ccco4)c3)nc2c1`, for which the AC50 is 1 µM (active).

For the compound `CN(C)c1cc(=O)n2c(n1)SCCC2`, the activity, negative = inhibition is -1.72% [at 2.29 µM].

Regarding `COC(=O)[C@@H]1C[C@H]1[C@@H](NC(=O)c1cccnc1)c1ccccc1`, the AC50 is 10 µM (active).

On to `C=C(C)COc1ccc2c(c1)CCC1C2CC[C@]2(C)C(=O)/C(=N/O)CC12` (stereo partly specified), for which the activity, negative = inhibition is 1.68% [at 11.4 µM].

In the case of `Cn1cccc1C(=O)N1CCC2(CC1)CN(Cc1cc(C(F)(F)F)cc(C(F)(F)F)c1)C2`, the “activity, negative = inhibition” value is 9.35%.

On to `Cc1ccc(S(=O)(=O)NCC(=O)N(CC(=O)NCc2ccco2)Cc2cccs2)cc1`, for which the AC50 is 4.47 µM (active).

With `COC(=O)[C@H]1C[C@@H]1[C@H](NC(=O)Oc1ccc(F)cc1)c1ccccc1`, the AC50 is 15.8 µM (active).

As for `Cc1ccc(OCC(=O)NC2=NCCS2)cc1`, the activity, negative = inhibition is -22.5% [at 11.4 µM].

On to `CCC(=O)n1nc(-c2ccc(OC)cc2)nc1N`, for which the “activity, negative = inhibition” value is -24.7%.

As for `CCOC(=O)N1CCN(C(=O)CCn2nc(-c3ccccc3)ccc2=O)CC1`, the “activity, negative = inhibition” value was 11.8%.

Take `O=C(/C=C\c1ccccc1)c1ccccc1O`: the activity, negative = inhibition was -15.8% [at 11.4 µM].

As to `N#Cc1c(-c2ccc(Cl)cc2)nc2n(c1=O)CCCS2`, the “activity, negative = inhibition” value is -15.8%.

Regarding `Cc1cccc2c(SCC(=O)NCC3CCCO3)nc(-c3ccc(F)cc3)nc12` (stereo unspecified), the “activity, negative = inhibition” value is -23.2%.

Consider `NNC(=O)CCc1ccc2ccc3ccccc3c2c1`, for which the AC50 is 0.398 µM (active).

`COCCn1c(=O)c(-c2ccc(Cl)cc2)nc2cnc(N(C)C)nc21`: the “activity, negative = inhibition” value was 1.83%.

As for `CN(C)C=Nc1ccc2nn(-c3ccccc3)nc2c1`, the activity, negative = inhibition was -3.41% [at 2.29 µM].

Consider `O=C(COc1ccc([N+](=O)[O-])cc1)NN=C1CCCC1`, for which the AC50 is 25.1 µM (active).

On to `CCOC(=O)CN(c1ccccn1)S(=O)(=O)c1ccccc1`, for which the “activity, negative = inhibition” value was -29.6%.

As for `CCCCCCN1Cc2ccccc2C1`, the AC50 entry was “inactive”.

In the case of `CN(Cc1ccco1)c1ccnc(-c2cccc(C#N)c2)n1`, the AC50 was 12.6 µM (active).

As to `COc1ccc2[nH]cc(CCNc3ncncc3-c3cccc(NS(C)(=O)=O)c3)c2c1`, the AC50 was 0.398 µM (active).

Regarding `CCCCN(CC)S(=O)(=O)N1CCC(C(=O)NCCCN2CCOCC2)CC1`, the AC50 is 11.2 µM (active).

Take `Cn1nccc1C(=O)Nc1ccc(Cl)cc1`: the “activity, negative = inhibition” value was -16.2%.

For `CCCCOC(=O)Nc1ccccc1C(=O)OC`, the activity, negative = inhibition was 20.6% [at 11.4 µM].

Regarding `CC(=O)NCCNc1cc(-c2ccccc2C(F)(F)F)ncn1`, the “activity, negative = inhibition” value was -6.72%.

For `O=C(c1csnn1)N1CCC2(CCCN(c3ccccc3)C2)CC1`, the AC50 is 12.6 µM (active).

`O=C(NCCOC12CC3CC(CC(C3)C1)C2)c1cccc(Br)c1`: the activity, negative = inhibition was -3.19% [at 2.29 µM].

For the compound `CO[C@H]1COC(=O)CCC[C@@H](C)[C@H](OC)COC(=O)[C@@H](C)NC(=O)C/C=C\[C@@H]1C`, the activity, negative = inhibition was -24.2% [at 11.4 µM].

On to `Cc1cccc(NC(=O)CSc2nnc(-c3ccco3)c(-c3ccco3)n2)c1C`, for which the AC50 is 15.8 µM (active).

As to `NNC(=O)c1ccc[n+](CCc2ccccc2)c1`, the activity, negative = inhibition was -7.56% [at 11.4 µM].

As for `CCOC(=O)c1[nH]c(C(=O)O)c(CCN(CC)CC)c1C`, the “activity, negative = inhibition” value is -2.71%.
